Test [1] has as its target Albumin (Bos taurus) (UniProt P02769). In words: compounds binding labelled BSA control protein – biochemical, small-molecule microarray, Alexa647 label, 635/667 nm fluorescence, artefact control for SMM control protein annotation, profiling panel (AID 1118).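 Further: score merges 667 nm emission intensity and signal-to-noise per printed compound spot.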 The settings on record: BSA-A647 binding, fluorescence 635 nm, higher = more signal.
Test [2] can be described thus: probe aXIP binding to arrayed compounds – biochemical, NeuroSMM set, 635/667 nm fluorescence, primary screen (AID 1119).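 Further: probe is the protein aXip251-270 applied at 1 µg/mL to compound-printed slides; binding of probe to printed compounds measured as 667 nm fluorescence plus signal to noise.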 The settings on record: small-molecule microarray, higher = more signal, called active from +8 up or from −8 down.
Test [3] in a line: probe aNOTCH3 binding on compound microarray – biochemical, small-molecule microarray, 635/667 nm fluorescence, primary screen (AID 1120).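 Further: probe is a biotin-tagged antibody raised against NOTCH3 rather than NOTCH3 protein; score merges spot fluorescence near 667 nm with spot signal to noise.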 The settings on record: higher = more signal.
Test [4] can be described thus: probe aNOTCH2 binding on compound microarray – biochemical, small-molecule microarray, 635/667 nm fluorescence, primary screen (AID 1121).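 Further: score merges feature fluorescence read at 667 nm with its signal to noise.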 The settings on record: higher = more signal.
Test [5] addresses Carbonic anhydrase 2 (Homo sapiens) (UniProt P00918). Description: compounds binding carbonic anhydrase 2 – biochemical, small-molecule microarray, Alexa647-labelled CAII, profiling panel (AID 1122). The settings on record: CAII-A647 binding fluorescence, higher = more signal.
The nature of test [6]: COS7 lysate on small-molecule microarray, probe aHis, 635 nm (AID 1123).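 Further: z-score combines 667nm fluorescence intensity with signal-to-noise per printed compound spot.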 The settings on record: COS7 cell lysate, fluorescence, higher = more signal.
Test [7] is described as follows: probe aLAP1 signal on lysate-treated microarray – cell lysate, small-molecule microarray, COS7 lysate, primary screen (AID 1124).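 Further: lysate comes from COS7 cells expressing LAP1 and is applied at 0.3 µg/mL; score merges spot fluorescence near 667 nm with signal-to-noise over triplicate slides.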 The settings on record: probe aLAP1, fluorescence, higher = more signal.
In test [8] the test system is Sam68 (KHDRBS1). In words: compounds binding KHDRBS1 protein – biochemical, small-molecule microarray, 635 nm fluorescence, primary screen (AID 1125).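 Further: score merges 667 nm channel intensity with signal to noise over triplicate slides.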 The settings on record: higher = more signal.
Test [9] has as its system Chordin-like protein 2 (CHRDL2). Description: compounds binding chordin-like 2 – biochemical, small-molecule microarray, 635 nm fluorescence, primary screen (AID 1126).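 Further: printed compound slides probed with Chrdl2 protein at 4 µg/mL for 1 h at 4 C; score merges 667 nm emission intensity with signal to noise over three replicate slides.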 The settings on record: fluorescence 635 nm, higher = more signal.
Test [10] deals with Concanavalin-A (Canavalia ensiformis) (UniProt P02866). In words: compounds binding concanavalin A lectin – biochemical, small-molecule microarray, Alexa647 label, 635 nm, artefact control for SMM control protein annotation, primary screen (AID 1127).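 Further: z combines 667 nm emission intensity with signal-to-noise across three replicate slides.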 The settings on record: ConA-A647 binding fluorescence, higher = more signal.

Active and inactive are the calls of the source.

Chain of Concanavalin-A (Canavalia ensiformis) (P02866 whole entry, looked up): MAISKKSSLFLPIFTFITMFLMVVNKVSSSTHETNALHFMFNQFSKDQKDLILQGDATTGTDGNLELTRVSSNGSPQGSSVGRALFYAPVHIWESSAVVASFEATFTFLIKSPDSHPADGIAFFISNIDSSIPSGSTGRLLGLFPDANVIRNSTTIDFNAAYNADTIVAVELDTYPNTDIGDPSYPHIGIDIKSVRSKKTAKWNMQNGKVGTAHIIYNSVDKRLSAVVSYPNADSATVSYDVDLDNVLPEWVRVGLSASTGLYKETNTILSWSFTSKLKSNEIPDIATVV
Chain of Albumin (Bos taurus) (P02769 whole entry, looked up): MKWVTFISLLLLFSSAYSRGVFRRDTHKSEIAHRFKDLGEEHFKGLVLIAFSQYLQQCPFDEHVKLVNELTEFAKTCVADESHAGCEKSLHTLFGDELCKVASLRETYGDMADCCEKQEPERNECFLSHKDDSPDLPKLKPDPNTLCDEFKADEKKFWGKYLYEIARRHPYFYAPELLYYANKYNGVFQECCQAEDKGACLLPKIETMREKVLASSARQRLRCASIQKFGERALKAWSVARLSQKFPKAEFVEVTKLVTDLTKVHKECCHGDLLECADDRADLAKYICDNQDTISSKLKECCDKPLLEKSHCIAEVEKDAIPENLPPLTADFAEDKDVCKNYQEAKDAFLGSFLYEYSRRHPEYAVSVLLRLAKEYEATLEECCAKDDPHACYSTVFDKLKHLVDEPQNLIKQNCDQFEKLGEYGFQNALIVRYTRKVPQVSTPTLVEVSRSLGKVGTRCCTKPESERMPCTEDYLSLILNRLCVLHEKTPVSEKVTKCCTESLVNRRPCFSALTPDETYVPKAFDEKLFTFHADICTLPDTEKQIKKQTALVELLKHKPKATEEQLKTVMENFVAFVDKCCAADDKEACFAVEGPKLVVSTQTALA

On to `CCOC(=O)C[C@H]1[C@H](OC(=O)c2ccc(C(=O)c3ccccc3)cc2)[C@@H](NC(=O)CC(C)C)c2cc(OCCCO)ccc2N1C(=O)c1ccc2ccccc2n1`, for which the composite z-score in [1] is 0.577; in test [3], 0.206; in [4], -0.114; in test [5], 0.232; in test [6], 1.21; in [7], 0.323. Besides, the composite z-score was found to be 1.29 in test [8], 0.448 in [9] and 1.12 in test [10]. Also, in [2], the composite Z-score was -0.86 (inactive).
As to `C=CCN1C(=O)[C@]2(O[C@H](CCn3cc([C@H](O)c4ccccc4)nn3)[C@@H]([Si](C)(C)c3ccc(OC)cc3)[C@@H]2C)c2ccccc21`, the composite z-score in test [1] was -0.0698; in test [3] it was -0.253; in test [4] it was -0.156; in test [5] it was -0.238; in test [6], -0.011; in test [7], 0.0809. The composite z-score in test [8] was -0.776; in test [9] it was -0.278; in test [10] it was -0.847. Also, the composite Z-score in test [2] was 0.0503 (inactive).
As to `COCCOC(=O)N1C(=O)[C@@]2(c3cc(C#Cc4ccc(OC)cc4)ccc31)[C@H](c1ccccc1OCCO)N1[C@H](c3ccccc3)[C@H](c3ccccc3)OC(=O)[C@H]1[C@@H]2C(=O)NC[C@H](O)c1ccccc1`, the composite z-score is -0.0206 in test [1]; 0.156 in [3]; -0.115 in [4]; 0.528 in test [5]; 1.6 in test [6]; 0.618 in test [7]. Moreover, the composite z-score in test [8] stood at 1.29; in test [9], 0.711; in test [10], 0.999. The composite Z-score in [2] is -0.112 (inactive).
For the compound `COC(=O)[C@@]1(Cc2ccc(OC)cc2)[C@H]2c3cc(C(=O)N(C)C)n(Cc4ccccn4)c3C[C@H]2CN1C(=O)c1ccccc1`, the composite z-score in [1] worked out at 0.972; in test [3], 0.0674; in test [4] it was 0.293; in test [5] it was 0.89; in test [6], 3.14; in [7] it was 1.03. Besides, the values for the composite z-score in test [8], in test [9] and in test [10] were -0.0453, -0.855 and -0.0204, respectively. Further, the composite Z-score in test [2] was 0.655 (inactive).
Regarding `COCC(=C=CC[C@@H](O)c1cccc(OCCO)c1)C[C@@H](O)c1ccccn1`, the composite z-score in test [1] was 0.254; in test [3], 0.0979; in test [4] it was -0.14; in test [5] it was 0.744; in [6], 0.486; in [7], 1.73. For the same compound, the figures for the composite z-score in [8], in [9] and in test [10] were 0.338, 0.188 and 0.218, respectively. Further, the composite Z-score in [2] was 0.745 (inactive).
On to `C[C@@]1([C@@H](NC(=O)c2ccc(-c3ccccc3)cc2)c2ccc(Cl)cc2)C[C@H]1C1CCCCC1`, for which the composite z-score is 0.688 in test [1]; 0.305 in test [3]; -0.0527 in [4]; 0.302 in test [5]; 2.21 in [6]; 0.0789 in [7]. Also, the composite z-score was 1.29 in test [8], -0.564 in test [9] and 1.01 in test [10]. Further, in [2], the composite Z-score is -0.286 (inactive).
With `C=C(CCCC)/C(=C/C[C@H](OC(C)=O)c1ccccc1OCCO)c1cc(C(=O)OC)ccc1OC`, the composite z-score in test [1] is 0.0908; in test [3], -0.141; in test [4], -0.117; in test [5] it was 0.767; in test [6], 0.0095; in test [7], 0.095. The figures for the composite z-score in test [8], in [9] and in test [10] were 0.287, -0.193 and -0.701, respectively. For the same compound, the composite Z-score in test [2] was 0.0578 (inactive).
Take `CCC(CC)C(O)C1C=CC2C(=O)NC(=O)C2N1Nc1ccc(Cl)cc1Cl` (stereo not given): the composite z-score in test [1] came out at 0.869; in test [3], 0.237; in [4], 0.0333; in test [5] it was 0.654; in test [6] it was 2.18; in [7] it was 1.02. Further, the composite z-score in [8] was 0.887; in test [9], -0.381; in test [10] it was 1.06. Moreover, in test [2], the composite Z-score was 0.818 (inactive).
For `COCCCNC(=O)[C@@]1(C)c2ccccc2C(=O)N(C(C)C)[C@H]1c1ccc(CO)cc1`, the composite z-score was -0.106 in [1]; 0.0001 in test [3]; 0.0023 in [4]; 0.693 in [5]; 0.75 in test [6]; 0.0526 in test [7]. Also, the composite z-score amounted to 1.16 in test [8], 1.08 in test [9] and 0.67 in [10]. In addition, the composite Z-score in test [2] is 0.466 (inactive).
For `C=C(CCCC)/C(=C/C[C@@H](OC(C)=O)c1ccc(OCCO)cc1)c1cnc2ccccc2c1`, the composite z-score in test [1] was 0.631; in test [3] it was 0.0964; in [4] it was -0.0942; in test [5], 0.718; in test [6], 0.696; in test [7] it was 0.35. For the same compound, the values for the composite z-score in [8], in test [9] and in test [10] were 1.28, 0.963 and 0.555, respectively. The composite Z-score in test [2] was -0.302 (inactive).
For the compound `C=CCN1C(=O)[C@@]2(Cc3ccccc31)N=C(c1ccc(OCCCO)cc1)O[C@H]2c1ccccc1`, the composite z-score in test [1] was -0.519; in test [3] it was 0.307; in test [4], 0.125; in test [5], 0.401; in test [6], 2.8; in test [7], 0.843. Moreover, the composite z-score in test [8] came out at 1.17; in test [9] it was 0.885; in [10] it was 1.17. For the same compound, the composite Z-score in test [2] was 0.302 (inactive).
Take `NC(=O)NCC#Cc1ccc2c(c1)[C@]1(C(=O)N2)[C@H](c2ccc(O)cc2)N2[C@H](c3ccccc3)[C@H](c3ccccc3)OC(=O)[C@H]2[C@@H]1C(=O)O`: the composite z-score is 0.43 in [1]; -0.725 in [3]; -0.281 in test [4]; 0.241 in test [5]; 0.547 in [6]; -0.0085 in test [7]. For the same compound, the figures for the composite z-score in [8], in test [9] and in test [10] were -0.0756, -1.43 and 0.411, respectively. The composite Z-score in test [2] was 0.619 (inactive).
As for `C=C(/C(=C/C[C@H](OC(C)=O)c1ccccc1OCCO)c1cnc2ccccc2c1)C(C)C`, the composite z-score in [1] is 0.0816; in test [3], 0.16; in test [4] it was -0.102; in test [5] it was 0.722; in test [6], 0.202; in test [7], -0.0507. Further, the composite z-score was 0.461 in [8], 0.384 in [9] and 0.922 in test [10]. The composite Z-score in test [2] was -0.323 (inactive).
For `COCCOC(=O)N1C(=O)[C@@]2(c3cc(C#CCCO)ccc31)[C@H](C(=O)N1CCCCCCC1)[C@H]1C(=O)O[C@H](c3ccccc3)[C@H](c3ccccc3)N1[C@@H]2c1ccc(OCCO)cc1`, the composite z-score in [1] was 0.796; in test [3], 1.33; in [4] it was 0.833; in [5], 0.549; in test [6], 2.75; in [7], 0.906. Besides, the values for the composite z-score in test [8], in [9] and in [10] were 1.3, 1.26 and 1.16, respectively. Moreover, the composite Z-score in [2] is 1.91 (inactive).
On to `COCCOC(=O)N1C(=O)[C@@]2(c3cc(C#CCCO)ccc31)[C@H](C(N)=O)[C@H]1C(=O)O[C@H](c3ccccc3)[C@H](c3ccccc3)N1[C@@H]2c1ccc(O)cc1`, for which the composite z-score in test [1] is 0.205; in test [3], -0.159; in [4] it was -0.118; in [5], 0.463; in test [6] it was 0.387; in test [7], 0.505. Further, the composite z-score in test [8] was 0.0991; in test [9] it was -0.464; in test [10], -0.332. Further, the composite Z-score in test [2] is -0.516 (inactive).
In the case of `CN(C)CCCCCCNC(=O)[C@@H]1C[C@@H]2C(=O)N[C@@H](Cc3ccccc3)C(=O)N2[C@@H]1c1ccc(O)cc1`, the composite z-score was -0.0568 in test [1]; 0.299 in test [3]; -0.0276 in [4]; 0.425 in [5]; 1.58 in test [6]; -0.453 in [7]. The composite z-score in [8] amounted to 1.31; in test [9] it was 1.41; in [10], 1.21. Further, the composite Z-score in test [2] was 0.675 (inactive).

(Values after PubChem BioAssay.)
